Measured values taken from PubChem BioAssay (NCI).
This is part of a sample that, as a whole, favours compounds with a hit. Of some 83,000 tested, about 20% had one in any assay.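 Activity criterion: percent growth below 10, measured after cells in 96-well plates were exposed to a single compound concentration for 48 hours.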 A number with no mark means an inactive call. The source made the active and inactive calls.

Tests used:
Experiment in all cases: NCI-60 one-dose screen, 48 h (100 = growth as untreated, 0 = no growth, -100 = all killed)
Conditions in all cases: 10 µM unless noted
[1] = tested on: DU-145 prostate
[2] = tested on: K-562 leukemia
[3] = tested on: MALME-3M melanoma
[4] = tested on: MDA-MB-231 breast
[5] = tested on: RXF 393 renal
[6] = tested on: SF-268 CNS
[7] = tested on: SF-295 CNS
[8] = tested on: SF-539 CNS
[9] = tested on: UACC-257 melanoma
[10] = tested on: HCT-15 colon
[11] = tested on: HT29 colon
[12] = tested on: SNB-75 CNS
[13] = tested on: SNB-19 CNS
[14] = tested on: U251 CNS
[15] = tested on: PC-3 prostate
[16] = tested on: SK-MEL-5 melanoma
[17] = tested on: UACC-62 melanoma
[18] = tested on: LOX IMVI melanoma
[19] = tested on: SK-MEL-28 melanoma

## O=[N+]([O-])c1cc(/C=N/Nc2nc(N/N=C/c3ccc(Cl)c([N+](=O)[O-])c3)nc(N3CCCCC3)n2)ccc1Cl
[1]
  growth: 29.6%
[2]
  growth: 31.7%
[3]
  growth: 101%
[4]
  growth: 48.3%
[5]
  growth: 99.9%
[6]
  growth: 64.9%
[7]
  growth: 93.2%
[8]
  growth: 36.3%
[9]
  growth: 51.1%
[10]
  growth: 49.7%
[11]
  growth: 7.43% (active)
[12]
  growth: 136%
[13]
  growth: 72.6%
[14]
  growth: 18.5%
[15]
  growth: 53.4%
[16]
  growth: 77.8%
[17]
  growth: 43.1%
[18]
  growth: 66%
[19]
  growth: 62.2%

## Nc1ccccc1NC(=O)c1ccc(NC(=O)C/C=C/c2cccnc2)cn1
[1]
  growth: 6.29% (active)
[2]
  growth: 15.7%
[3]
  growth: 15.6%
[4]
  growth: 41.6%
[5]
  growth: -35.5% (active)
[6]
  growth: 28.3%
[7]
  growth: 21.8%
[8]
  growth: 9.41% (active)
[9]
  growth: 14.5%
[10]
  growth: 21.4%
[11]
  growth: 12.9%
[12]
  growth: 29.4%
[13]
  growth: 33.1%
[14]
  growth: 15.6%
[15]
  growth: 31.6%
[16]
  growth: -75.9% (active)
[17]
  growth: 0.71% (active)
[18]
  growth: 1.78% (active)
[19]
  growth: -34% (active)

## Nc1ccccc1NC(=O)c1ccc(NC(=O)C/C=C/c2cccnc2)cc1
[1]
  growth: 14.1%
[2]
  growth: 17.1%
[3]
  growth: 18.1%
[4]
  growth: 50.5%
[5]
  growth: -13.9% (active)
[6]
  growth: 35.3%
[7]
  growth: 34.9%
[8]
  growth: 7.57% (active)
[9]
  growth: 26.6%
[10]
  growth: 30.2%
[11]
  growth: 18.1%
[12]
  growth: 44.6%
[13]
  growth: 39.4%
[14]
  growth: 21.5%
[15]
  growth: 36.9%
[16]
  growth: 12.3%
[17]
  growth: 15%
[19]
  growth: 0.0488% (active)

## COc1ccc(S(=O)(=O)NCCCNc2nccc(-c3[nH]c(-c4ccccc4)nc3-c3ccc(Cl)c(O)c3)n2)cc1
[1]
  growth: 89.3%
[2]
  growth: 55.2%
[3]
  growth: -7% (active)
[4]
  growth: 61.4%
[5]
  growth: 140%
[6]
  growth: 92%
[7]
  growth: 96.4%
[8]
  growth: 101%
[9]
  growth: 23.6%
[10]
  growth: 93.7%
[11]
  growth: 73.8%
[12]
  growth: 108%
[13]
  growth: 105%
[14]
  growth: 83.3%
[15]
  growth: 66.4%
[16]
  growth: 56.9%
[17]
  growth: 18.1%
[18]
  growth: 56.9%
[19]
  growth: 23.5%

## CNC(=O)c1c(NC(=O)c2cccc(C(F)(F)F)c2F)sc2c1CCC(=O)C2
[1]
  growth: 30.6%
[2]
  growth: 13.2%
[3]
  growth: 6.12% (active)
[4]
  growth: -28.8% (active)
[5]
  growth: -11.4% (active)
[6]
  growth: 16.7%
[7]
  growth: -6.97% (active)
[8]
  growth: -56% (active)
[9]
  growth: -1.77% (active)
[10]
  growth: 5.54% (active)
[11]
  growth: 9.35% (active)
[12]
  growth: 0.105% (active)
[13]
  growth: 16.5%
[14]
  growth: 4.78% (active)
[15]
  growth: 14.9%
[16]
  growth: -83.7% (active)
[17]
  growth: 7.56% (active)
[18]
  growth: 16%
[19]
  growth: 47.8%

## Cn1cc(CNc2nc3ccc(OC/C(=C/F)CN)cc3o2)ccc1=O
[1]
  growth: 110%
[2]
  growth: 93.8%
[3]
  growth: 98.7%
[4]
  growth: 99.3%
[5]
  growth: 107%
[6]
  growth: 102%
[7]
  growth: 96.1%
[8]
  growth: 97.1%
[9]
  growth: 111%
[10]
  growth: 103%
[11]
  growth: 111%
[12]
  growth: 110%
[13]
  growth: 98%
[14]
  growth: 106%
[15]
  growth: 107%
[16]
  growth: 104%
[17]
  growth: 95.1%
[18]
  growth: 98.2%
[19]
  growth: 99.4%

## CC1=NC2=NN3C(=NN2C(c2ccccc2)=C1)N=NC(c1ccc(Br)cc1)=C3c1ccc(Br)cc1
[1]
  growth: 112%
[2]
  growth: 96.9%
[3]
  growth: 53.6%
[4]
  growth: 95.7%
[5]
  growth: 138%
[6]
  growth: 102%
[7]
  growth: 106%
[8]
  growth: 97.2%
[9]
  growth: 109%
[10]
  growth: 103%
[11]
  growth: 105%
[12]
  growth: 117%
[13]
  growth: 98.1%
[14]
  growth: 103%
[15]
  growth: 97.1%
[16]
  growth: 106%
[17]
  growth: 89.9%
[19]
  growth: 105%

## COc1ccc([C@@H]2c3[nH]c4ccccc4c3C[C@H]3C(=O)N(C4CCN(CC5CCCCC5)CC4)CC(=O)N23)c(OC)c1
[1]
  growth: 80.8%
[2]
  growth: 22%
[3]
  growth: 95.7%
[4]
  growth: 75.5%
[5]
  growth: 28.7%
[6]
  growth: 67.2%
[7]
  growth: 98.6%
[8]
  growth: 78.6%
[9]
  growth: 84.8%
[10]
  growth: 56.5%
[11]
  growth: 1.45% (active)
[12]
  growth: 83.2%
[13]
  growth: 86.4%
[14]
  growth: 72.4%
[15]
  growth: 49.3%
[16]
  growth: 73.3%
[17]
  growth: 93.9%
[18]
  growth: 54.3%
[19]
  growth: 89.1%

## COc1cc(/C=C/C(=O)c2ccc(NC(=O)CSc3nnc(-c4ccc(-c5nc6ccc(Cl)cc6[nH]5)cc4)o3)cc2)cc(OC)c1OC
[1]
  growth: 94%
[2]
  growth: 60.1%
[3]
  growth: 95.5%
[4]
  growth: 79.1%
[5]
  growth: 84.1%
[6]
  growth: 91.8%
[7]
  growth: 95.6%
[8]
  growth: 94.2%
[9]
  growth: 88.1%
[10]
  growth: 53.7%
[11]
  growth: 106%
[12]
  growth: 88.4%
[13]
  growth: 89%
[14]
  growth: 88.5%
[15]
  growth: 92.2%
[16]
  growth: 94.1%
[17]
  growth: 74.2%
[18]
  growth: 88.6%
[19]
  growth: 88.3%

## C=C1CC[C@@H]2[C@]3(C)COC(c4ccccc4)O[C@@H]3CC[C@@]2(C)[C@@H]1C/C=C1/C(=O)OC[C@H]1O (stereo partly specified)
[1]
  growth: 92.1%
[2]
  growth: 43.7%
[3]
  growth: 110%
[4]
  growth: 99.3%
[5]
  growth: 127%
[6]
  growth: 97.5%
[7]
  growth: 102%
[8]
  growth: 92.1%
[9]
  growth: 85%
[10]
  growth: 65.5%
[11]
  growth: 54.8%
[12]
  growth: 100%
[13]
  growth: 97%
[14]
  growth: 64.2%
[15]
  growth: 82.4%
[16]
  growth: 94.7%
[17]
  growth: 85.7%
[18]
  growth: 33.8%
[19]
  growth: 107%

## CCCCc1nc(/C=N/Nc2nc(Nc3ccccc3)nc(Nc3ccc(S(N)(=O)=O)cc3)n2)c(Cl)[nH]1
[1]
  growth: 84.6%
[2]
  growth: 38%
[3]
  growth: 99.7%
[4]
  growth: 67%
[5]
  growth: 117%
[6]
  growth: 65.9%
[7]
  growth: 102%
[8]
  growth: 81.2%
[9]
  growth: 108%
[10]
  growth: 103%
[11]
  growth: 102%
[12]
  growth: 112%
[13]
  growth: 30.7%
[14]
  growth: -1.83% (active)
[15]
  growth: 83%
[16]
  growth: 75.2%
[17]
  growth: 72.8%
[18]
  growth: 41.1%
[19]
  growth: 71%

## NC(=O)c1c(NC(=O)c2ccc(F)cc2F)sc2c1CCC(=O)C2
[1]
  growth: 101%
[2]
  growth: 15.8%
[3]
  growth: 63.8%
[4]
  growth: 39.2%
[5]
  growth: 85.1%
[6]
  growth: 34.7%
[7]
  growth: 99.7%
[8]
  growth: 16.3%
[9]
  growth: 81.8%
[10]
  growth: 11.8%
[11]
  growth: 59.8%
[12]
  growth: 66.8%
[13]
  growth: 59.3%
[14]
  growth: 32.4%
[15]
  growth: 16.3%
[16]
  growth: 64.6%
[17]
  growth: 22.6%
[18]
  growth: 22.6%
[19]
  growth: 37%

## Fc1ccc(-c2cc3nc(C(Cl)Cl)nc(-c4ccco4)n3n2)cc1
[1]
  growth: -48.2% (active)
[2]
  growth: 33.4%
[3]
  growth: 93.3%
[4]
  growth: -26.2% (active)
[5]
  growth: -65.6% (active)
[6]
  growth: 3.07% (active)
[7]
  growth: -9.65% (active)
[8]
  growth: -43.4% (active)
[9]
  growth: 30.8%
[10]
  growth: 4.34% (active)
[11]
  growth: -13.4% (active)
[12]
  growth: 55.7%
[13]
  growth: 0.644% (active)
[14]
  growth: -9.36% (active)
[15]
  growth: -19.2% (active)
[16]
  growth: 95.9%
[17]
  growth: 17.2%
[18]
  growth: 93.5%
[19]
  growth: -24.5% (active)

## NS(=O)(=O)c1ccc(Nc2nc(N/N=C/CCc3ccccc3)nc(Nc3ccccc3)n2)cc1
[1]
  growth: 109%
[2]
  growth: 96.7%
[3]
  growth: 113%
[4]
  growth: 97.5%
[5]
  growth: 96%
[6]
  growth: 107%
[7]
  growth: 106%
[8]
  growth: 98.3%
[9]
  growth: 112%
[10]
  growth: 105%
[11]
  growth: 107%
[12]
  growth: 112%
[13]
  growth: 104%
[14]
  growth: 104%
[15]
  growth: 104%
[16]
  growth: 99.7%
[17]
  growth: 95.8%
[19]
  growth: 107%

## C#CCNC1CCC(c2csc(C#C)n2)=C1C (stereo unspecified)
[1]
  growth: 67.6%
[2]
  growth: 63%
[3]
  growth: -78.3% (active)
[4]
  growth: 8.61% (active)
[5]
  growth: 117%
[6]
  growth: 78.1%
[7]
  growth: -28.2% (active)
[8]
  growth: -92.4% (active)
[9]
  growth: 80.1%
[10]
  growth: 96.6%
[11]
  growth: 50.7%
[12]
  growth: 113%
[13]
  growth: 90.6%
[14]
  growth: 4.13% (active)
[15]
  growth: 80.8%
[16]
  growth: 90%
[17]
  growth: 76.8%
[18]
  growth: -90.7% (active)
[19]
  growth: 97%

## O=S(=O)(NCCNc1nccc(-n2cnc3ccccc32)n1)c1ccc(Br)cc1
[1]
  growth: 99.9%
[2]
  growth: 88.4%
[3]
  growth: 103%
[4]
  growth: 88.2%
[5]
  growth: 101%
[6]
  growth: 91.2%
[7]
  growth: 96.5%
[8]
  growth: 96.2%
[9]
  growth: 109%
[10]
  growth: 95.7%
[11]
  growth: 97.2%
[12]
  growth: 74.1%
[13]
  growth: 101%
[14]
  growth: 98.6%
[15]
  growth: 93.8%
[16]
  growth: 89.1%
[17]
  growth: 82.8%
[18]
  growth: 99.1%
[19]
  growth: 108%
